# Screens deposited in PubChem by National Center for Advancing Translational Sciences (NCATS).
# Compounds with a hit are over-represented: about 6% of the library has one in this group of screens.
# D1 agonist: human D1 receptor agonism | P21728 | HEK293 T-REx D1 cells, calcium flux, agonist mode | activation, % at 2 µM | 360,000 compounds, 1% hits; in the data active = activation above about 30%; also: 0% is about no effect
#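 Inducible HEK293 T-REx D1 cells, force-coupled to calcium signalling, were plated at 4000 cells/well with tetracycline and held overnight at 30 C. After no-wash calcium dye loading, compound-evoked calcium rise over 180 s flagged agonists.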
# D1 potentiator: human D1 dopamine receptor positive modulation; 360,000 compounds, 0.036% hits; P21728; potentiation, % at 10 µM; HEK293 TREx D1 cells, calcium flux, dopamine EC20 potentiation; in the data active = potentiation above about 30%; also: 0% is about no effect
# DRD3 antagonist: blocks the human D3 dopamine receptor; P35462; D3R cells, DiscoveRx beta-arrestin luminescence, antagonist mode; stronger effect = lower value; max response, negative = inhibition, %; 360,000 compounds, 2.5% hits; AID 652054; in the data active = max response below about -50%; also: % is scaled to controls: 0 for no effect and ±100 for the full control effect
# Target sequence (P35462 whole entry, looked up): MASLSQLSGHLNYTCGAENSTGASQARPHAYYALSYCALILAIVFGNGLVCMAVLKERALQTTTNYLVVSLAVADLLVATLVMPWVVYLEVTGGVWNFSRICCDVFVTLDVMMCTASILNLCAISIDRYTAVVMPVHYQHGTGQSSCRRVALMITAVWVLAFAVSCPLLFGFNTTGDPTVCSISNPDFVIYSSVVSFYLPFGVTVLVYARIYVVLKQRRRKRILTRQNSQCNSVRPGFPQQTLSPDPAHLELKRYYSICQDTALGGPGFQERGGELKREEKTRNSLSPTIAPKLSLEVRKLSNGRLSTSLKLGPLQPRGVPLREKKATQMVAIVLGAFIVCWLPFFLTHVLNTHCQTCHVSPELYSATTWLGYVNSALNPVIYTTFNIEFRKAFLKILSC
#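 Cells plated overnight at 1500 cells/well, then exposed to library compounds with dopamine controls for 90 minutes at 37 degrees C. DiscoveRx reagent added for 30–60 minutes at room temperature; luminescence read, quantitative HTS format.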
# D1 antag: antagonists of human D1 dopamine receptor; P21728; HEK293 TREx D1 cells, calcium flux, dopamine EC80; stronger effect = lower value; activity change, negative = inhibition, % at 10 µM; 360,000 compounds, 3.2% hits; in the data active = activity change below about -30%; also: % is scaled to controls: 0 for no effect and ±100 for the full control effect
#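 Antagonism measured as reduced calcium response to an EC80 dopamine addition following 180 s compound pre-read; cells were inducible HEK293 Trex D1 plated overnight at 30 C, read kinetically at 1 cycle/sec.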
# DRD3 agonist: agonists of human D3 dopamine receptor; P35462; 410,000 compounds, 0.58% hits; max activation, %; D3R DiscoveRx beta-arrestin cells, luminescence, 90 min; AID 652048; in the data active = max activation above about 30%; also: 0% is about no effect
#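 Cells at 1500/well, incubated overnight, then treated with pinned compounds (dopamine as control) for 90 min at 37 degrees C. DiscoveRx reagent added for 30 - 60 minutes at room temperature; luminescence read.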
# * marks the source's active call; other numbers are inactive results; ? = inconclusive; · = no result shown.
SMILES,D1 agonist,D1 potentiator,DRD3 antagonist,D1 antag,DRD3 agonist
COc1ccc(CNc2nc(-c3cccnc3)nn2S(C)(=O)=O)cc1,4.3,-2.5,-4.6,-31.0*,4.9
O=C(COc1cccc(C(F)(F)F)c1)N1CCN(c2ccccc2O)CC1,11.7,-6.2,12.7,-34.5*,-1.4
COc1ccc(Cl)cc1NC(=O)CN1CCC(n2nnc3cc(C)ccc32)CC1,1.8,-7.5,-22.5,-37.4*,0.3
CCN(CCn1cccn1)C(=O)c1cc(COc2ccc(F)c(F)c2)on1,11.8,-3.5,10.0,-31.6*,3.8
Cc1cccc(C)c1NC(=O)C(c1ccncc1)N1CCN(CCN(C)C)CC1 (configuration not stated),·,·,10.2,·,5.1
CCc1nn(CC(=O)NCCCN(C)Cc2ccccc2)c(=O)c2cc3sc(C)cc3n12,2.6,2.8,-24.4,-37.2*,-7.1
CC(C)(C)C(=O)COC(=O)CNC(=O)c1ccc(Oc2ccccc2)cc1,158.9*,7.2,-19.7,-49.1*,0.2
COc1ccc(CCNC(=O)CSc2cn(Cc3cccc(C)c3)c3ccccc23)cc1OC,34.3*,0.8,-17.0,10.2,-1.3
COc1cccc(/C=N/n2c(N)c(S(=O)(=O)c3cccs3)c3nc4ccccc4nc32)c1OC,3.6,-7.2,6.9,-7.6,-7.5
O=C(NC1CCSc2ccccc21)c1ccccc1F (configuration not stated),2.0,-1.9,-11.9,-5.1,6.7
CC1Sc2ccccc2N(CC(=O)N(C(C)C)C(C)C)C1=O (configuration not stated),-1.0,2.4,-70.3*,-12.3,-3.0
Cn1c(Cn2c(=O)sc3ccccc32)nnc1SCC(=O)NCc1ccccc1,2.0,-0.9,-63.2*,-1.6,-8.9
c1ccc([C@H]2CN3C(=N2)Sc2ccccc23)cc1,-3.6,6.8,-51.7*,·,-14.2
O=C(OC1CC2CC1[C@H]1CCCCN1C2=O)N1CCN(S(=O)(=O)c2ccccc2)CC1 (some centres not stated),·,·,-53.2*,·,2.5
Cc1cc2oc(=O)cc(CN3CCC(C)CC3)c2c(C)c1Cl,2.0,10.4,20.6,1.0,0.1
CCN(CC)CCCn1c(=S)[nH]c2ncccc2c1=O,11.2,-2.9,-52.9*,2.2,-11.3
COC(=O)c1ccc(COC(=O)CCc2nc(-c3ccccc3)c(-c3ccccc3)o2)cc1,30.4*,-9.6,9.7,-15.5,0.5
Cc1ccc(NC(=O)c2ccc(F)c(S(=O)(=O)N3CCc4ccccc4C3)c2)cc1F,3.7,-1.2,·,3.1,-1.3
O=C(CS(=O)CC(=O)N(CC(=O)NC1CCCC1)C1CCCCC1)Nc1ccc(F)cc1 (configuration not stated),-0.7,-0.2,51.8,-19.2,1.3
CC(=O)Nc1ccc(S(=O)(=O)N(Cc2ccccc2)Cc2ccccc2)cc1,-0.5,-0.9,·,-24.4,2.0
Cc1cccc(NC(=O)CNC(=O)CN2CCN(C)CC2)c1C,2.3,·,-7.0,-11.1,6.4
O=C(COc1ccc2c(c1)CCC2)N1CCN(c2cccc(C(F)(F)F)c2)CC1,8.0,-1.8,-5.6,-44.1*,0.3
CCOc1cc(/C=N/NC(=O)c2ccncc2)ccc1OC(=O)c1ccc([N+](=O)[O-])cc1,2.1,-9.4,6.6,-13.6,0.4
O=C(N/N=C(\c1ccccc1)c1ccccn1)c1ccccc1Cl,2.2,-0.3,?,-13.9,-4.3
CC(C)N(Cc1nc2ccccc2[nH]1)C(C)C,0.3,-1.9,0.0,-33.9*,-9.1
SMILES,D1 agonist,D1 potentiator,DRD3 antagonist,D1 antag,DRD3 agonist
Cc1nn(C)c(C)c1CCNC(=O)Nc1cccc(Cl)c1C,0.6,0.6,·,-10.2,-1.2
Cc1ccccc1-c1ccc(C(=O)NCc2ccccc2)o1,-1.3,-8.0,-11.5,-42.4*,-34.8
CCOC(=O)N1CCN(S(=O)(=O)c2ccc(C(=O)Nc3nnc(C)o3)cc2)CC1,0.9,-8.4,-51.5*,-0.6,-16.9
O=C1C(C=NCCN2CCOCC2)=C(O)c2ccccc21,5.5,-0.8,-14.2,6.9,-3.8
CCCCCCCCCCCCCCCCCCCCCCO,·,·,·,·,2.6
CCS(=O)(=O)N1CCc2cc(C(=O)NCc3ccccc3OC)ccc21,-0.5,-0.8,·,3.2,3.3
COc1ccc(CCC(C)NCc2cccc(Br)c2)cc1 (configuration not stated),28.6,-1.1,-68.3*,8.4,-8.2
Cc1nc(S(=O)(=O)N2CCN(C3c4ccccc4-c4ccccc43)CC2)cn1C,4.7,6.0,19.8,22.5,-2.0
Oc1[nH]c2ccccc2c1N=NC(=S)NCC1CCCO1 (configuration not stated),1.3,-2.9,?,-44.5*,-7.2
Cc1cccc(/C=C2\Oc3cc(OS(C)(=O)=O)ccc3C2=O)c1,4.2,-12.0,-26.3,-13.2,2.9
O=[N+]([O-])c1cccc(S(=O)(=O)N2CCN(S(=O)(=O)c3ccc4c(c3)OCCO4)CC2)c1,1.1,5.3,·,-4.8,·
Cc1nc(N2CCOCC2)c2cc(-c3ccccc3)sc2n1,1.7,-5.7,-57.0*,-9.4,-10.4
CCN(CC)S(=O)(=O)c1ccc(NC(=S)NC(=O)C(C)C)cc1,23.5,-0.7,-6.7,-2.6,0.0
Cc1ccc(-c2nnn(CC(=O)NC3CCN(Cc4ccccc4)CC3)n2)cc1,30.7*,-6.2,?,-8.5,-5.8
Cc1ccc(CNC(=O)c2ccc(CNc3c(N4CCCC4)c(=O)c3=O)cc2)cc1,0.3,·,-5.3,-14.1,4.4
COCCNC(=O)C1(C)CCCN(Cc2ccc(Oc3ccccc3)cc2)C1 (configuration not stated),·,·,-6.8,·,-6.5
COc1ccc(OC)c(NC(=O)CSc2nnnn2C2CCCC2)c1,0.8,-0.8,2.4,-7.9,35.9*
COC(=O)c1ccc(N2CCN(C(=O)c3ccccc3)CC2)c(NC(C)=O)c1,0.6,3.1,7.8,-30.6*,5.1
O=C(NCc1nnc2c(C(F)(F)F)cc(Cl)cn12)c1cccs1,0.4,-1.1,-8.3,12.0,5.0
Cc1cccc(CN2CCc3nc(N4CCN(c5ccccn5)CC4)ncc3C2)c1,-0.7,0.4,·,-10.2,-23.1
CCCN1CCN(CCCNC(=O)CN2C(=O)c3cccnc3Oc3ccc(Cl)cc32)CC1,6.0,2.6,?,-3.2,-13.1
CCOC(=O)c1c(-c2ccccc2)oc2ccc(OCc3cccc(Br)c3)cc12,22.1,-1.1,·,6.6,6.2
CCCc1cnc2c(c1SCC(=O)Nc1ccccc1F)c(=O)n(C)c(=O)n2C,3.5,0.2,·,·,1.2
Cn1cc(CC(=O)NCCCN2CCOCC2)c2ccccc21,3.2,-4.5,2.8,9.0,9.5
O=C(NCc1nc(-c2ccc(C(F)(F)F)cc2)no1)c1cccs1,3.9,2.0,14.9,-33.6*,4.1
